Consider 17 compounds from PubChem BioAssay.

Activity calls are given as the source filed them.

The nature of assay [1]: compound effects on lung adenocarcinoma cell viability – A549, calcein-AM fluorescence, 48 h, basal, profiling panel (AID 1162). Particulars: higher = more signal.
A short description of assay [2]: compound effects on differentiated 3T3-L1 adipocyte viability – cell-based, 3T3-L1 adipocytes, calcein-AM fluorescence, 48 h, basal, profiling panel (AID 1163). As to conditions: 3T3-L1 adipocytes viability, higher = more signal.
Assay [3] is described as follows: compound effects on hepatocellular carcinoma cell viability – HepG2, calcein-AM fluorescence, 48 h, basal, profiling panel (AID 1164). Particulars: higher = more signal.
Assay [4] in a line: compound effects on multiple myeloma cell viability – MM1S, calcein-AM fluorescence, 48 h, basal, profiling panel (AID 1165).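 Further: viability of MM1S multiple myeloma cells under basal unstimulated conditions.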 Particulars: higher = more signal.
A short description of assay [5]: calcein-AM signal in unstimulated myeloma cells – cell-based, calcein-AM fluorescence, 48 h, PK04 Diversity Set, profiling panel (AID 1166).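 Further: cells grown under basal conditions without added stimulus.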 As to conditions: RPMI8226 myeloma viability, higher = more signal.
The nature of assay [6]: JC-1 mitochondrial signal, unstimulated HepG2 cells – cell-based, JC-1 fluorescence, 24 h, 100 nL compound, profiling panel (AID 1167). As to conditions: HepG2 mitochondrial potential, higher = more signal.
A short description of assay [7]: JC-1 mitochondrial signal, unstimulated adipocytes – cell-based, JC-1 fluorescence, 3T3-L1 adipocytes, 24 h, 100 nL compound, profiling panel (AID 1168). As to conditions: JC-1 mitochondrial fluorescence, higher = more signal, called active from +8 up or from −8 down.
Assay [8] in a line: JC-1 mitochondrial signal, unstimulated myeloma cells – cell-based, JC-1 fluorescence, RPMI8226, 24 h, 100 nL compound, profiling panel (AID 1169). As to conditions: JC-1 mitochondrial potential fluorescence, higher = more signal.
The nature of assay [9]: JC-1 mitochondrial signal, unstimulated MM1S myeloma – cell-based, JC-1 fluorescence, 24 h, 100 nL compound, profiling panel (AID 1170). Particulars: MM1S mitochondrial potential, higher = more signal.
A short description of assay [10]: resazurin metabolic signal in A549 cells – cell-based, resazurin fluorescence, 24 h, PK04 Diversity Set, profiling panel (AID 1171). Particulars: A549 viability, higher = more signal, called active from +8 up or from −8 down.
Further: test concentration not given here.

Regarding `CC(C)[C@@H](OCc1ccccc1)[C@H](C)C=NO[C@H](C)c1cn([C@@H]2COC[C@H]2O)nn1`, the z-score in assay [1] is 0.569; in assay [2] it was -0.478; in assay [3], -0.0131; in assay [4] it was 0.0238; in assay [5] it was -0.0081; in assay [6], -0.479. Also, the z-score in assay [7] is -0.98 (inactive); in [8], 0.608; in [9], -0.601; in assay [10], -0.516 (inactive).
Regarding `CCN1C(=O)[C@H]2[C@@H]3C(=CC[C@H]2C1=O)C(=O)[C@H]1O[C@H]1[C@H]3O`, the z-score was -0.163 in assay [1]; 0.634 in assay [2]; -0.929 in assay [3]; -3.04 in assay [4]; -3.9 in assay [5]; -2.06 in assay [6]. In addition, the z-score in [7] was 0.772 (inactive); in assay [8] it was -0.991; in assay [9] it was -2.82; in assay [10], -1.17 (inactive).
As for `CC(CCC(=O)OC[C@H]1O[C@H](C#Cc2ccccc2)C=C[C@@H]1Oc1ccc(C)cc1)=NOC(C)CN1CCCc2nc(C)c(C)cc21` (stereo not given in full), the z-score was -0.177 in assay [1]; -0.271 in [2]; 0.267 in assay [3]; -2.18 in assay [4]; -1.39 in assay [5]; 0.542 in assay [6]. The z-score in [7] was -2.38 (inactive); in [8] it was -0.7; in assay [9] it was -0.74; in assay [10] it was -0.719 (inactive).
Take `CCOC(=O)[C@H](CC(C)C)NC(=O)CCC1CC(OC(=O)NCc2ccc3c(c2)OCO3)CC2(CCCC(COC(=O)NCCC(C)C)O2)O1` (stereo not given in full): the z-score was 0.0634 in [1]; -0.0921 in assay [2]; -0.231 in assay [3]; 0.473 in assay [4]; 0.403 in assay [5]; 0.449 in [6]. The z-score in assay [7] is 0.135 (inactive); in assay [8], -0.938; in [9], -0.155; in assay [10], 0.704 (inactive).
`O=C(NCCC[N+]1=CC=NC1c1ccccc1)N1CCCc2nc(-c3ccc(Br)cc3)ccc21` (stereo not given): the z-score in assay [1] is 0.478; in [2], -1.13; in assay [3], -0.598; in assay [4], -2.52; in [5] it was -0.77; in [6], 1.13. Moreover, the z-score in assay [7] is -0.141 (inactive); in assay [8], 0.184; in [9], -0.404; in assay [10], 0.811 (inactive).
With `C=C(C)C(=O)OC[C@H]1CN2[C@@H](CC[C@@H](C)[C@@H]2c2ccc(Br)cc2)C(=O)O1`, the z-score is 0.824 in assay [1]; 0.278 in assay [2]; 1.33 in [3]; 0.244 in [4]; -1.34 in assay [5]; 0.393 in assay [6]. Besides, the z-score in [7] was -0.142 (inactive); in assay [8], -0.521; in assay [9], -0.197; in assay [10], 0.634 (inactive).
In the case of `C=CCOCC1CN2[C@@H](CC[C@@H](C)[C@@H]2c2ccc(Br)cc2)C(=O)O1` (stereo not given in full), the z-score in assay [1] is 0.124; in assay [2], 0.312; in assay [3], 0.289; in assay [4] it was -0.268; in [5] it was -0.0306; in assay [6], 0.506. Moreover, the z-score in [7] is -0.809 (inactive); in [8], -0.207; in assay [9] it was 0.672; in assay [10], 0.743 (inactive).
As for `O=C(NN=C1C[C@@H](O)[C@@H](O)[C@@H]2[C@@H]3C(=O)N(c4ccc(F)cc4F)C(=O)[C@@H]3CC[C@H]12)OCc1ccccc1`, the z-score was -0.299 in assay [1]; -0.198 in assay [2]; -1.39 in assay [3]; -0.46 in assay [4]; 0.707 in [5]; 0.344 in [6]. Also, the z-score in [7] was 0.533 (inactive); in assay [8], 0.0563; in assay [9], -0.741; in [10] it was 1.88 (inactive).
Take `CO[C@H]1COC(=O)CCC[C@H](C)[C@H](OC)COC(=O)CC=C[C@@H]1C`: the z-score in assay [1] was 1.11; in [2] it was -0.14; in [3] it was 0.481; in [4] it was -0.469; in [5] it was -0.351; in assay [6], -0.101. The z-score in [7] was -1.7 (inactive); in [8] it was 0.226; in assay [9], -0.982; in assay [10] it was 0.285 (inactive).
With `CCOC(=O)[C@H](Cc1ccccc1)NC(=O)CCC1CC(OC(=O)NCCc2ccc(F)cc2)CC2(CCCC(COC(=O)NCCOc3ccccc3)O2)O1` (stereo not given in full), the z-score is 0.613 in [1]; -0.156 in assay [2]; 0.141 in assay [3]; -0.565 in [4]; -1.25 in assay [5]; 1.71 in assay [6]. In addition, the z-score in assay [7] was 0.508 (inactive); in assay [8], -0.218; in [9] it was -0.123; in assay [10] it was 0.264 (inactive).
`CC(CCC(=O)OC[C@H]1O[C@H](C#Cc2ccccc2)C=C[C@@H]1Oc1ccc(C)cc1)=NO[C@@H](C)c1cc(-c2c(C)cc(C)cc2C)no1`: the z-score in assay [1] is -0.355; in [2], 0.777; in [3] it was -0.338; in [4], -0.0941; in assay [5], -2.61; in assay [6], 1.78. Besides, the z-score in [7] was -0.495 (inactive); in assay [8], 0.621; in [9], 0.114; in assay [10] it was -0.366 (inactive).
Turning to `CC(C)CON=C1C[C@@H](O)[C@@H](O)[C@@H]2[C@@H]3C(=O)N(C(C)(C)C)C(=O)[C@@H]3CC[C@@H]12`, the z-score in assay [1] was -0.502; in [2], 1.07; in assay [3], -0.337; in assay [4], 0.086; in assay [5], -0.289; in assay [6], -0.0218. For the same compound, the z-score in [7] is 0.174 (inactive); in assay [8], -0.865; in assay [9], 0.342; in [10], -0.288 (inactive).
Regarding `CCO[C@H](c1cc(OC)cc([N+](=O)[O-])c1OC)[C@H](C)[C@@H](OC)[C@H](C)C=CCC(=O)OC`, the z-score is 0.207 in assay [1]; -0.402 in assay [2]; 0.513 in assay [3]; 0.0601 in assay [4]; 0.824 in assay [5]; -0.524 in assay [6]. Besides, the z-score in assay [7] was -0.476 (inactive); in assay [8] it was -0.441; in [9], -0.236; in [10] it was 0.319 (inactive).
As to `CO[C@@H]1COC(=O)[C@H](COCc2ccccc2)NC(=O)CC=C[C@@H](C)[C@H](OC)COC(=O)[C@@H](C)NC(=O)CC=C[C@H]1C`, the z-score is 0.759 in assay [1]; 0.0006 in assay [2]; 0.56 in assay [3]; 0.208 in [4]; -1.54 in [5]; 0.648 in assay [6]. Moreover, the z-score in assay [7] was -0.828 (inactive); in [8] it was 0.402; in assay [9], -0.343; in assay [10] it was 0.846 (inactive).
As for `CC(CCN1CCc2nc(-c3ccccc3)c(-c3ccccc3)cc2C1)=NOC(C)CN1CCCc2nc(C)c(C)cc21` (stereo not given), the z-score was 1.23 in assay [1]; 0.301 in assay [2]; 0.69 in assay [3]; -2.9 in [4]; -0.616 in [5]; 6.43 in assay [6]. The z-score in assay [7] is -1.28 (inactive); in [8] it was -0.866; in assay [9], -0.881; in assay [10], 0.289 (inactive).
In the case of `CC(CCN1CCCCc2nc(C)c(C)cc21)=NO[C@H](C)c1cn([C@@H]2COC[C@H]2O)nn1`, the z-score in [1] was 0.368; in [2], -0.807; in [3] it was 0.251; in [4], 0.287; in assay [5], 0.0323; in assay [6], 0.0457. For the same compound, the z-score in [7] was 0.229 (inactive); in assay [8], 1.18; in assay [9], -0.992; in assay [10], -0.454 (inactive).
Consider `COC(=O)[C@H](C)NC(=O)CCC1CC(OC(=O)NCc2cccc3ccccc23)CC2(CCCC(COC(=O)NCCc3ccccc3OC)O2)O1` (stereo not given in full), for which the z-score in assay [1] was -0.932; in assay [2], -1.02; in assay [3] it was -1.44; in assay [4] it was -3.38; in assay [5], -1.79; in assay [6], -0.525. Also, the z-score was -0.309 (inactive) in assay [7], 0.179 in assay [8], -1.33 in assay [9] and 0.642 (inactive) in [10].
